In PMC4336329 (PLoS ONE, 2015):
The campaign covered roughly 310,000 compounds. About 14,000 (4.5%) showed an effect of 50% or more. The effect is printed as a negative number. The entries come from a sample that favours strong results as a whole.

What follows are compounds tested against human ether-à-go-go-related gene (hERG) potassium channel (human, UniProt Q12809) (assay: primary screen, population patch clamp on CHO cells stably expressing hERG; higher = less effect of the substance).
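Also: peak tail current of the secondary pulse compared with the same well before compound.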

Chain of human ether-à-go-go-related gene (hERG) potassium channel (Q12809 whole entry, looked up): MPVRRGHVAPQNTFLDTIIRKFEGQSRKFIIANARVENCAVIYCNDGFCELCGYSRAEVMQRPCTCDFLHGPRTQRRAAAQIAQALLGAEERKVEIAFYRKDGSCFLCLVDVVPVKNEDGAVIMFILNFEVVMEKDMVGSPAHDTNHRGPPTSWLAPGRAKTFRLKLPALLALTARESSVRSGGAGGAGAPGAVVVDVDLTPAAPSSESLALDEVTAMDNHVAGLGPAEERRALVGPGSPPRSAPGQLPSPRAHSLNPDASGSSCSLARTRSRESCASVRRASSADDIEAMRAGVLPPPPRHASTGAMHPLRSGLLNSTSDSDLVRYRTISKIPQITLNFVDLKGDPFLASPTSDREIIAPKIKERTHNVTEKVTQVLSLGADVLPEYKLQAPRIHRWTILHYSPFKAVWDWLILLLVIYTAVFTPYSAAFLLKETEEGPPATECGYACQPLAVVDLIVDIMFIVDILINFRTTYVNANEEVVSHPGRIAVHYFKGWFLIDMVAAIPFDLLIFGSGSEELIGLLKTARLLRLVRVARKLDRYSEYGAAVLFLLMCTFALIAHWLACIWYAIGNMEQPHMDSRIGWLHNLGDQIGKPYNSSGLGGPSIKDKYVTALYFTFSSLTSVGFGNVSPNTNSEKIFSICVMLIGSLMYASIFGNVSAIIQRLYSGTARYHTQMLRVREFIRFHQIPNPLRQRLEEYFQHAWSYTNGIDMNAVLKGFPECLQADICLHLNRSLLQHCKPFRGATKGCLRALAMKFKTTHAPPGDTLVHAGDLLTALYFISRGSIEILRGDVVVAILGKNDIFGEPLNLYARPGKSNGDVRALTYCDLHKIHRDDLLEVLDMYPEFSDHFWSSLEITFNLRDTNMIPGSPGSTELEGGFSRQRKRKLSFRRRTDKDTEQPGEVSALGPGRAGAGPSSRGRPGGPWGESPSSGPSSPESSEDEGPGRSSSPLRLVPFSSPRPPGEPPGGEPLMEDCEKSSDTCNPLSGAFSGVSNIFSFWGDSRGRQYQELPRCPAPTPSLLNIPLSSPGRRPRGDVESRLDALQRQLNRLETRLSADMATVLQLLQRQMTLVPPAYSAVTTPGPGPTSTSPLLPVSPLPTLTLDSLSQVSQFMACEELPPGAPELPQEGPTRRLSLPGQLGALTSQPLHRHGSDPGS

SMILES | hERG current change (%, negative = inhibition) at 10uM
CCC(=O)c1ccc(OCC(=O)N2CCN(c3ccccn3)CC2)cc1 | -31.5%
CCN1CCN(CCCN(Cc2cccs2)C(=S)Nc2ccccc2C)CC1 | -54.4%
CCN1CCCC1CNC(=O)CN(C)S(=O)(=O)c1ccc(Cl)cc1 (stereo not shown) | -21.6%
O=C(NC1CCS(=O)(=O)C1)c1ccc(S(=O)(=O)N2CCCCC2)cc1 (stereo not shown) | 1.86%
C=CCn1c(CCNC(=O)c2cccs2)nnc1SCC(=O)Nc1cccc(Cl)c1C | -57.6%
CCN(CC)CCNC(=O)CCc1c(C)nc2c(c(C)nn2-c2ccc(C)cc2)c1C | -55.4%
Cc1c(C)c2ccc(OC(C)C(=O)NC3CC(C)(C)NC(C)(C)C3)cc2oc1=O (stereo not shown) | 7.7%
O=C(NCCOc1ccccc1)c1cc([N+](=O)[O-])ccc1N1CCOCC1 | -62.1%
CN(C)CCCNC(=O)/C=C/c1ccc(OCc2c(F)cccc2Cl)cc1 | -67%
O=C(Nc1ccc(N2CCOCC2)c(Cl)c1)c1cc(F)c(F)cc1Cl | -20.9%
COc1cccc(-c2ccc3nnc(SCC(=O)N4CCOCC4)n3n2)c1 | -6.27%
O=C(OCC(=O)N1CCN(C(=O)c2ccco2)CC1)c1cc(S(=O)(=O)Nc2ccc(Cl)cc2)ccc1O | -64.6%
Cl.O=C(c1cc2c(s1)CCCC2)N1CCN(Cc2ccc3c(c2)OCO3)CC1 | -54.2%
CCCCCCCCNC(=O)c1cnccn1 | -7.1%
COC(=O)c1cc(CSc2ncnc3sccc23)oc1C | 16.6%
O=C(CCC(=O)NNC(=O)COc1ccc(Br)cc1)NCc1ccccc1 | 19.6%
Cc1cc(-n2nc(C)cc2C)n2ncc(-c3ccccc3)c2n1 | 16.2%
CCOC(=O)C1(Cc2cccc(OC)c2)CCN(Cc2ccc(C)s2)CC1 | -67.1%
COc1cccc(C(=O)NC2CCN(CC(=O)Nc3cccc(C)c3C)CC2)c1 | 32.2%
Br.CCCCCCCCn1c2c(c(=N)c3c1CCC3)CCCC2 | -76.1%
CCOc1ccc(C(=O)N2CCN(c3ccccc3)CC2)cc1OCC | -32.4%
CCOC(=O)C1(Cc2ccccc2)CCCN(C2CCCC2)C1 (stereo not shown) | -2.87%

SMILES | hERG current change (%, negative = inhibition) at 10uM
CC(C)OC(=O)c1c(N)n(Cc2ccco2)c2nc3ccccc3nc12 | -31.4%
Cl.OC(COc1c(F)cc(Br)cc1F)CN1CCN(c2ccc(F)cc2)CC1 (stereo not shown) | -25.7%
CN(C)c1ccc(/C=C/c2cccc[n+]2[O-])cc1 | 19.7%
Cc1ccc(C(c2nnnn2CCc2ccccc2)N2CCSCC2)cc1 (stereo not shown) | -13.5%
CCC(=O)N1CCN(c2c(Cl)cccc2[N+](=O)[O-])CC1 | -13.5%
COc1ccc(N2CN=C3SCC(=O)N3C2)cc1 | 11.5%
CN(c1ccccc1)S(=O)(=O)c1cccc(NC(=O)Cn2cnc3ccccc3c2=O)c1 | -48.3%
Cc1ccc(C2(c3noc(CN4CCOCC4)n3)CCCC2)cc1 | 17.3%
CCOC(=O)c1sc(NC(=O)CCN2CCC(C)CC2)c(C(=O)OCC)c1C | 9%
Cc1ccc(NC(=O)c2sc3ncnc(N4CCN(c5ccccn5)CC4)c3c2C)c(C)c1 | -48.4%
Cc1ccc(N2CC(C(=O)NCc3ccccn3)CC2=O)cc1 (stereo not shown) | 5.36%
O=C(Cc1ccccc1)Nc1c2c(nn1-c1cccc(Cl)c1)CS(=O)(=O)C2 | -76.2%
Cc1ccc(NC(=O)C(c2ccccc2)N2CCN(C(=O)c3ccco3)CC2)cc1Cl (stereo not shown) | -21.3%
COc1cccc(N2CCN(C(=O)CC(C)(C)CC3=NS(=O)(=O)c4ccccc4N3)CC2)c1 | -6.09%
COC(=O)c1ccc(C(=O)OC)c(NC(=S)N2CCC(N3CCCCC3)CC2)c1 | -15%
COc1ccccc1NC(=O)COc1coc(CN2CCN(c3ccccc3)CC2)cc1=O | -60%
Cc1cc(C)n(CCN(C)C(=O)CCc2nnc(CCC3CCCCC3)o2)n1 | -4.29%
COc1ccc(CN2CCN(CC=C(C)C)C(CCO)C2)cc1Cn1cncn1 (stereo not shown) | -0.719%
Cc1ccccc1NC(=O)Cc1nc(COC(=O)c2ccc(Cl)nc2)cs1 | 2.75%
CN(C)C(=S)Nc1cccc(C(F)(F)F)c1 | 5.67%
CCN(CC)CCCN(C(=O)Cn1nnc(-c2ccc(OC)c(OC)c2)n1)C(C(=O)NC(C)(C)C)c1ccc(F)cc1 (stereo not shown) | -74.5%
COc1ccccc1/C=N/Nc1cc(C)nc2ccc(C)cc12 | 7.89%

SMILES | hERG current change (%, negative = inhibition) at 10uM
C/C(=N\NC(=O)c1cccc(S(=O)(=O)N2CCOCC2)c1)c1ccc(O)cc1 | 11.4%
CC(C)CC(C(=O)NC(=O)NCc1ccccc1)N1C(=O)c2ccccc2C1=O (stereo not shown) | 8.22%
Cc1noc(C)c1S(=O)(=O)N1CCCN(C(=O)/C=C/c2ccccc2F)CC1 | -70.9%
COC(=O)c1c(N)n(Cc2ccc(OC)cc2)c2nc3ccccc3nc12 | -34.1%
CCOc1ccccc1NC(=O)CCCCCN1C(=O)[C@@H]2Cc3ccccc3CN2C1=O | -42.6%
CN(CC(=O)Nc1cccc(F)c1)CC(=O)N(C)CC(=O)Nc1ccccc1Br | -13.7%
COc1cc(NC(=O)NS(=O)(=O)c2ccc(C)cc2)cc(OC)c1 | -1.04%
CS(=O)(=O)N1CCc2cc(NC(=O)c3ccc(Cl)cc3Cl)ccc21 | 1.5%
Cc1ccc2cc(/C=C/C(=O)c3ccco3)c(Cl)nc2c1 | 15.2%
CC[N+](CC)(CC)CC(=O)Nc1ccc(SC(F)F)cc1.[Cl-] | -3.41%
CCN1CCN(C(=S)c2ccc(OC)cc2)CC1 | -64.8%
CC1CCCC(C)N1CC(O)COc1ccc(Cl)cc1 (stereo not shown) | -65%
COc1cccc(/C=C(/C#N)c2ccc(F)cc2)c1OCc1cccc(C(=O)O)c1 | 11.4%
Cc1ccc(OCC(O)Cn2c3ccccc3c3ccccc32)cc1 (stereo not shown) | 8.1%
c1ccc(OCCCn2nnc(-c3ccc(N4CCOCC4)cc3)n2)cc1 | 15.4%
O=C(CN1CCN(S(=O)(=O)c2ccc(F)c(F)c2)CC1)Nc1ccccc1C(=O)NC1CC1 | -72.3%
CCCOc1ccc(CC(CC(=O)O)(C(=O)O)C(=O)O)cc1 | 13.5%
FC(F)(F)c1cccc(-c2nnc(-c3ccccc3)c(N3CCOCC3)n2)c1 | -19.7%
CN(CCOc1ccccc1)C(=O)c1cc(S(=O)(=O)N2CCOCC2)ccc1Cl | -48.4%
Fc1cccc(CNC2CCN(CCc3ccccc3)CC2)c1 | -42.8%
COC(=O)c1c(N)n(CCCN2CCOCC2)c2nc3ccccc3nc12 | -29.9%
CCN(C(=O)CSc1nnnn1-c1ccccc1OC)C1CCS(=O)(=O)C1 (stereo not shown) | 21.2%

SMILES | hERG current change (%, negative = inhibition) at 10uM
CC(C)CN(C(=O)COC(=O)CCSc1ccc(F)cc1)c1c(N)n(Cc2ccccc2)c(=O)[nH]c1=O | 10.1%
C=C(C)Cn1c(-c2ccc(OC)cc2)nc2ccccc21 | -23.4%
CCn1c(SCC(=O)Nc2ccc(C(C)=O)cc2)nc2c([nH]c3ccccc32)c1=O | 5.85%
CC(OC(=O)CNC(=O)c1ccco1)C(=O)Nc1ccc(Cl)cn1 (stereo not shown) | -11.4%
Cc1ccc(S(=O)(=O)N(C)C)cc1NC(=S)NC(C)CCC(C)C (stereo not shown) | -14%
COc1cc(OC)cc(C(=O)Nn2cc(C(=O)N3CCN(C)CC3)c3ccccc3c2=O)c1 | 2.72%
O=C(CN1CCCCC1)Nc1ccccc1 | -1.04%
CN1CC2(C(=O)c3ccccc3)CN(C)CC(C(=O)c3ccccc3)(C1)C2 | -53%
CCc1ccc2[nH]c(=O)c(CN(Cc3ccccc3)C(=O)Nc3ccccc3OC)cc2c1 | 4.2%
Cc1ccc(OCCn2c(=O)cnc3ccccc32)cc1 | -9.95%
O=c1cc(CSc2ccc(Cl)cc2)nc(-c2ccccn2)[nH]1 | -0.0469%
CN(c1ccc(-c2csc(NC(=O)C3CC(=O)N(Cc4ccco4)C3)n2)cc1)S(C)(=O)=O (stereo not shown) | -19%
COC(=O)C1=C(O)/C(=C\c2ccc(OCC(=O)Nc3ccccc3OC)cc2)N=C1C | 0.751%
O=C(/C=C\c1ccc(-c2cccc([N+](=O)[O-])c2)o1)N1CCOCC1 | -10.2%
COc1ccc(-c2oc3ccccc3c(=O)c2OC(C)=O)cc1 | -11.3%
CCOc1ccc(C(=O)NCCCN(CC)CC)cc1 | -51.8%
CCCNc1c(NS(=O)(=O)c2ccc(Br)cc2)c(=O)oc2ccccc12 | -34.7%
Cn1c(=O)c2c(nc(N3CCOCC3)n2CCSc2ncccn2)n(C)c1=O | 0.639%
O=C(Cn1c(NCCO)nc2ccccc21)NCC(F)(F)F | 10.4%
CCN(CC)CCNC(=O)C(C)c1nn(C)c(=O)c2ccccc12 (stereo not shown) | 8.67%
O=c1c2ccccc2[nH]c(=S)n1CCCN1CCN(c2ccccc2)CC1 | -19.7%
C=CCC1(CC=C)CCCN1C(=O)C1CCC(=O)N(CCc2ccc(Cl)cc2)C1 (stereo not shown) | -60%
